From PubChem BioAssay
Rango complex inh = inhibitors of Rango-importin beta complex formation; Q14974; Rango CFP/YFP FRET sensor + importin beta, 45 min; Potency, µM (series often up to 92.2 µM); 340,000 tested, 0.031% active; calls by dose curve; further: nearly all actives have a fitted effect of over 15% in size
Target sequence (Q14974 whole entry, looked up): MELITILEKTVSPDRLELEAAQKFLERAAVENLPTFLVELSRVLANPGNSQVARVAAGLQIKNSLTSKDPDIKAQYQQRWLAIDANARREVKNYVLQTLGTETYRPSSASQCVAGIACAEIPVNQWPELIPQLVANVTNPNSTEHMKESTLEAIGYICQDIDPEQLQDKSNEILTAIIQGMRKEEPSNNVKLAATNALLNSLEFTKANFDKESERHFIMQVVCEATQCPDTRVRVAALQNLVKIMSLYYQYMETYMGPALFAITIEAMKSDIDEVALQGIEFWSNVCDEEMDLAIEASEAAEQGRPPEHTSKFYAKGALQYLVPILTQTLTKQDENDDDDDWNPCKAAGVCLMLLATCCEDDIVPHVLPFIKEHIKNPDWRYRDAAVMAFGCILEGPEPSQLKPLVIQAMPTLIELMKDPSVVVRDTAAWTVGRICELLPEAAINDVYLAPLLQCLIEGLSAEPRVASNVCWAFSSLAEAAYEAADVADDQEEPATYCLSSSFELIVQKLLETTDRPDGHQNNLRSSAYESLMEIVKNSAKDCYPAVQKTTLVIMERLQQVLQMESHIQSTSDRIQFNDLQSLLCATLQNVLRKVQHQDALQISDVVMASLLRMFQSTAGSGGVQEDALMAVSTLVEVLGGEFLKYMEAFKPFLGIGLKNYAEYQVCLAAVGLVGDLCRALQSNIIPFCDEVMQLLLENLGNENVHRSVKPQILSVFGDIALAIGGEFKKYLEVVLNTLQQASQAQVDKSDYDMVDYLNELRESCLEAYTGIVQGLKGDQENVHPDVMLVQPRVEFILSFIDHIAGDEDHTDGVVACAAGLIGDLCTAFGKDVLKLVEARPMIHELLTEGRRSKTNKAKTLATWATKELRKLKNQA
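FRET biosensor (snurportin 1 IBB flanked by EYFP and cerulean), 50 nM, with compound 5 min, then 0.125 microM importin beta in PBS, 1 mM DTT, 0.02% Tween-20, 0.1% BSA. CFP/YFP ratio read after 45 min at room temperature; pre-read flags interference.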
A549 viability = A549 cytotoxicity, counter-screen for Nrf2 inhibitors; 390,000 tested, 0.16% active; A549 ARE-Fluc cells, CellTiter-Fluor viability, 18-24 h; Potency, µM (doses to about 46 µM), actives largely listed as inhibitors
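A549 ARE_Fluc cells in 5% FBS OPTI-MEM were exposed to compounds in concentration-response for 18-24 h at 37 deg C. Viability was read by CellTiter-Fluor fluorescence (Ex 405/Em 525) after 30 min, before the luciferase read.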
Nrf2 activator = activators of Nrf2 (ARE) signaling; AREc32 ARE-luciferase reporter (MCF7-derived line), luminescence, 24 h; 410,000 tested, 0.31% active; AID 624171; Potency, µM (doses to about 46.1 µM), actives largely listed as activators; further: nearly all actives have a fitted effect of over 65% in size
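Each well held 1000 AREc32 cells, which were incubated with compound for 24 hr at 37 deg C after overnight attachment, and ARE reporter activity was quantified by firefly luciferase luminescence.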
Rango dissoc inh = prevents RanGTP from dissociating the Rango-importin beta complex | O95149+P62826 | Biochemical FRET Rango-importin beta, RanGTP-induced dissociation | Potency, µM (highest dose often 46.1 µM) | 340,000 tested, 0.071% active | AID 540253; calls by dose curve; further: nearly all actives have a fitted effect of over 45% in size
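Rango/importin beta premix (0.1/0.25 uM final), PBS + 1 mM DTT + 0.02% Tween-20 + 0.1% BSA; cpd 5 min RT; FRET pre-read; + RanGTP-RCC1 (0.6 uM Ran, 2 mM GTP, 0.2 uM RCC1); 45 min RT; FRET post-read, ex 430, em 486/530 nm.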
Nrf2 block = blocks Nrf2 signaling; A549 ARE-Fluc reporter, luciferase luminescence, 18-24 h; Potency, µM (titrated, usually from 46 µM), most hits filed as inhibitors; 360,000 tested, 2.1% active; further: nearly all actives have a fitted effect of over 60% in size
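In this cell-based qHTS, ARE-driven firefly luciferase in A549 cells reports Nrf2 activity; the luminescent signal after BugLite lysis is the measured value, with a prior CellTiter-Fluor read for cell health.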
Large screens that a line does not name were inactive. Compounds with a hit are over-represented: about 2.3% of the library has one in this group of screens. Unless noted, the call rests on the fitted dose curve; in most records, active means well fitted curve in the direction sought with a large enough effect; inconclusive means small, poorly fitted or top-dose-only effect, or another doubt; inactive means no such curve, though single readings can be large; an effect the other way counts as inactive or inconclusive.

C=CCn1cc(F)c(=O)n(CC=C)c1=O	none
O=C(NCc1nnc2c3ccccc3c(-c3ccccc3)nn12)c1ccc(Cl)cc1	A549 viability inconclusive, Nrf2 block 20.6µM
O=C1NC2=C(C(=O)OC2)C(c2ccc(OC(F)(F)F)cc2)N1 (centres undefined)	none
O=C(OCC(=O)N1CCC(c2ccccc2)=N1)c1ccc([N+](=O)[O-])s1	A549 viability inconclusive, Nrf2 block 23.1µM
COc1cc(OC)c(OC)cc1/C=C1\CCC/C(=C\c2cc(OC)c(OC)cc2OC)C1=O	Rango complex inh inconclusive, A549 viability inconclusive, Rango dissoc inh inconclusive, Nrf2 block inconclusive
Cc1ccc(-c2nnc(Nc3ccc(O)cc3)c3ccccc23)cc1S(=O)(=O)N1CCCCC1	none (no result: Rango complex inh, Rango dissoc inh)
Cn1nnnc1Sc1ncnc2scc(-c3ccccc3S(C)(=O)=O)c12	none (no result: Rango complex inh, Nrf2 activator, Rango dissoc inh)
COc1ccc(C)cc1NC(=O)COCc1cc(-c2ccc(F)cc2)on1	none (no result: Rango complex inh, Rango dissoc inh)
Cc1ccc(-c2nnc(N3CCN(C(=O)COc4ccccc4)CC3)c3ccccc23)cc1	A549 viability inconclusive, Nrf2 block 18µM
COc1cccc(N2CC(NC(=O)COc3ccc4ccccc4c3)CC2=O)c1 (centres undefined)	none (no result: Rango complex inh, Rango dissoc inh, Nrf2 block)
O=C(Nc1cccc2ncccc12)c1ccccc1F	Nrf2 activator 13µM
CCC(c1nnnn1CCc1ccccc1)N(Cc1ccco1)Cc1cc2c(C)ccc(C)c2[nH]c1=O (centres undefined)	A549 viability inconclusive, Nrf2 block 18.4µM
COc1cc(F)c(S(=O)(=O)N2CCN(S(=O)(=O)c3cccc(N)c3)CC2)c(F)c1	none (no result: Rango complex inh, Nrf2 activator, Rango dissoc inh)
CCn1c(COc2ccc(C)cc2)nnc1SCc1nc2ccccc2[nH]1	Nrf2 block 18µM
C[C@H]1O[C@H](C2CCCC2)CC2=C1C(=O)OC(C)(C)O2	none (no result: Rango complex inh, A549 viability, Rango dissoc inh, Nrf2 block)
O=c1[nH]c(/C=C/c2cccc3ccccc23)nc2ccccc12	Rango complex inh inconclusive
O=c1c(-c2ccco2)[n+]([O-])c2ccccc2n1OCc1c(F)cccc1F	Rango complex inh inconclusive, Nrf2 activator 0.71µM
COc1cc(C2CC(=O)Nc3cc4c(cc32)OCCO4)cc(OC)c1O (centres undefined)	none (no result: Rango complex inh, Rango dissoc inh)
Cc1cn(CC(=O)NCCN2CCOCC2)c(=O)[nH]c1=O	none
COc1cc(NC(=O)Cn2c(=O)n(CC3CCC(C(=O)NCCc4ccccc4)CC3)c(=O)c3ccccc32)cc(OC)c1 (centres undefined)	Nrf2 block inconclusive (no result: Rango complex inh, Rango dissoc inh)
Cc1nc(N2CCN(C(=O)c3ccco3)CC2)c2c3c(sc2n1)CCCC3	Nrf2 block inconclusive
CCOC(=O)/C(=N/Nc1ccccc1)c1csc(Nc2ccccc2)n1	Rango complex inh inconclusive, Nrf2 block inconclusive
COc1ccccc1Nc1nc(-c2c(C)[nH]c3ccccc23)cs1	Rango complex inh inconclusive, Rango dissoc inh 12µM
CSc1ccc(/C=N/NC(=O)CNc2cccc3ccccc23)cc1	none
Cc1ccc(C2CC(=O)Nc3cc4c(cc32)OCCO4)cc1Br (centres undefined)	Nrf2 block 18µM (no result: Rango complex inh, Rango dissoc inh)
COc1cc(CN2CCNC(=O)C2CC(=O)N2CCc3ccccc3C2)cc(OC)c1 (centres undefined)	none
O=C(CSc1nc2cc3ccccc3cc2[nH]1)Nc1cccc(C(F)(F)F)c1	none (no result: Rango complex inh, Rango dissoc inh)
Cc1nc(-n2nc(C)c(Cc3ccc(Cl)cc3)c2C)sc1C(=O)N1CCC(C)CC1	none (no result: Rango complex inh, Rango dissoc inh)
c1ccc2c(c1)[nH]c1c(N3CCC4(CC3)OCCO4)ncnc12	Nrf2 block 13µM
CC1CCC(NC(=O)c2nn(C)c3c2CSc2ccccc2-3)CC1 (centres undefined)	none
Cn1nc(CC(=O)NC2CCCCC2)c2ccccc2c1=O	Nrf2 block inconclusive
Cc1ccc(-c2onc(C)c2C)cc1S(=O)(=O)N1CCOc2ccccc21	Nrf2 block inconclusive
CC1(C)CC(=O)C2=C(C1)OC1=C(C(=O)CC(C)(C)C1)C2c1ccc(O)cc1O	Rango complex inh inconclusive, A549 viability 17.8µM, Rango dissoc inh inconclusive (no result: Nrf2 block)
CC(=O)c1ccc(OCCNS(=O)(=O)c2ccc(-n3cnnn3)c(C)c2)cc1	Nrf2 block 5.8µM
Cc1nccc(-c2sc(-c3cccs3)nc2C)n1	Nrf2 activator 13µM
CCOc1c2c(c(-c3ccc4c(c3)OCO4)c3cc(OC)c(OC)cc13)C(=O)OC2	A549 viability 2.9µM, Nrf2 block 1.8µM (no result: Rango complex inh, Nrf2 activator, Rango dissoc inh)
O=C(CCC1N=C2c3ccccc3N=C(SCc3ccccc3Cl)N2C1=O)NCc1cccs1 (centres undefined)	none (no result: Rango complex inh, Rango dissoc inh, Nrf2 block)
CCN(CC)Cc1cc(Nc2c3ccccc3nc3c4ccccc4n(C)c23)cc(CN(CC)CC)c1O	Rango complex inh inconclusive, A549 viability 16.4µM, Nrf2 activator inconclusive, Rango dissoc inh inconclusive, Nrf2 block inconclusive
Cc1cc(/C=C2\SC(=Nc3ccccc3)NC2=O)c(C)n1-c1ccc(S(N)(=O)=O)cc1	Rango complex inh inconclusive, A549 viability 8.2µM, Rango dissoc inh inconclusive (no result: Nrf2 block)
CN(C)c1nc(NCc2ccccc2)nc(SCC(=O)Nc2ccccc2)n1	Nrf2 block 23µM
Cc1cccc(CN2C(=O)N/C(=C/c3cc(C)n(-c4ccccn4)c3C)C2=O)c1	Rango complex inh inconclusive, Rango dissoc inh 5.17µM
CCOc1cc(C2c3c(-c4cc(C)ccc4O)n[nH]c3C(=O)N2CCCOC(C)C)ccc1O (centres undefined)	none (no result: Rango complex inh, Rango dissoc inh)
Cc1ccc2oc(=O)c(S(=O)(=O)c3ccc(F)cc3)cc2c1	Nrf2 activator inconclusive (no result: Rango complex inh, Rango dissoc inh)
CCOc1cc(CNc2ccc(O)cc2)cc(Br)c1OCc1ccccc1F	Nrf2 activator inconclusive, Nrf2 block inconclusive
CCC(=O)N1CCc2cc(S(=O)(=O)NCCC(=O)N3CCN(c4ccccc4)CC3)ccc21	none
CCCOc1cccc(C(=O)Nc2ccc(-c3nc4ccccc4s3)c(Cl)c2)c1	none (no result: Rango complex inh, Rango dissoc inh)
COc1cccc2c1C(=O)c1c(O)c3c(c(O)c1C2=O)C[C@@](O)(C(=O)CO)C[C@@H]3O[C@H]1C[C@H](N)[C@@H](O)[C@H](C)O1	A549 viability inconclusive, Nrf2 block 3.3µM
O=C(CSc1nnc(COc2ccc(Cl)cc2)n1Cc1ccco1)c1ccccc1F	A549 viability inconclusive, Nrf2 block 13µM
Cn1c(CN2CCCCC2)nc2cc(NC(=O)c3ccc(F)cc3)ccc21	Nrf2 block 12µM
CC(C)C(=O)NC(c1cccs1)c1cc([N+](=O)[O-])c2cccnc2c1O (centres undefined)	A549 viability inconclusive, Nrf2 block 20.6µM
Cc1ccc(NC(=O)CN(C)S(=O)(=O)c2cccc3nsnc23)cc1C	none
O=C(CCN1C(=O)/C(=C/c2ccccc2)SC1=S)N1CCCCCC1	A549 viability inconclusive, Nrf2 activator inconclusive, Nrf2 block 21µM
COC(=O)C(C)Oc1ccc(-c2nccc(-c3ccccn3)n2)cc1 (centres undefined)	none
CC(C)[C@H](NC(=O)CCCn1nnc2ccccc2c1=O)C(=O)O	none
